High-throughput results: PubChem BioAssay, several laboratories
FadD28 FP inh: blocks FadD28 binding to the bisubstrate probe. fluorescence polarization. inhibition, % at 12.5 µM. actives 0.22% (n = 360,000). AID 588549; in the data active = inhibition above about 8.5%, passing the limit was not always enough
PrPC TRFRET: reduces human prion protein on the cell surface. cell surface PrPC, TR-FRET read-out. actives 0.43% (n = 370,000). inhibition, % at 13.8 µM; in the data active = inhibition above about 24%; also: 0% = median of the test wells and 100% = reference compound wells
PrP 5UTR inh: suppresses PrP 5' UTR mRNA reporter expression | cell-based PrP 5' UTR mRNA reporter, plate reader | inhibition, % (test concentration not listed) | actives 0.35% (n = 340,000) | AID 488862; in the data active = inhibition above about 52%; also: 0 = median of the neutral control wells
SSB-PriA inh: inhibitors of Klebsiella pneumoniae PriA binding to SSB C-terminal tail; AlphaScreen SSBct-PriA binding, biotinylated peptide; inhibition, % at 33 µM; actives 0.6% (n = 430,000); in the data active = inhibition mostly above about 37%, no sharp cut-off; inactive = mostly below about 20%;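 also: plate controls were negative control peptide for no effect and reference peptide for full effect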
UGM FP inh: Mtb UDP-galactopyranose mutase inhibition. purified UGM, fluorescence polarization probe displacement. inhibition, % at 10 µM. actives 0.06% (n = 320,000). AID 504406; in the data active = inhibition above about 10%, passing the limit was not always enough
Rv3671c inh: inhibits the M. tuberculosis serine protease Rv3671c | AID 2606 | actives 0.048% (n = 320,000) | inhibition, % at 5.96 µM | P9WHR9; in the data active = inhibition above about 38%;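 also: extracellular domain of Rv3671c used as enzyme; 0% = enzyme with DMSO and 100% = no enzyme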
PrPC confirm: confirmation of inhibitors of cell surface human prion protein; shares compounds with PrPC TRFRET; cell surface PrPC level, TR-FRET; inhibition, % at 13.8 µM; actives 65% (n = 1,500); AID 743200; in the data active = inhibition above about 25%
LD9 tox: kills or reduces viability of LD9 cells in PrPc counter-screen; shares compounds with PrPC TRFRET; LD9 cells cytotoxicity, luminescence viability; inhibition, % at 13.8 µM; actives 29% (n = 1,500); in the data active = inhibition above about 9.5%
* hit, by the source's call; . = not tested or not shown. Rows were chosen to be rich in hits. Some 1.2% of all compounds tested hit in one or more screens of this group.

SMILES	FadD28 FP inh	PrPC TRFRET	PrP 5UTR inh	SSB-PriA inh	UGM FP inh	Rv3671c inh	PrPC confirm	LD9 tox
CCCOc1ccc(N2CCN(C(=O)c3cc(Cl)ccc3OC)CC2)nn1	.	.	.	1.0	.	.	.	.
CCCCOC(=S)NC(=O)c1sc2ccccc2c1Cl	2.2	42.6*	-10.6	-8.3	6.2	-4.1	18.2	-8.5
C=CCNC(=O)C(=O)NCc1ccsc1	.	.	.	-1.0	.	.	.	.
COc1cc(N2C(=O)NC3CC2(C)Oc2ccccc23)cc(OC)c1OC (centres undefined)	-2.8	33.2*	-13.4	-7.1	-2.3	5.7	3.1	-6.7
CS[C@H]1CCN(C(=O)COc2ccc(F)cc2)C1	.	.	.	-15.0	.	.	.	.
CC(C)(C)CCNc1nc(-c2ccccn2)nnc1-c1ccccc1	.	27.9*	.	.	.	.	27.2*	33.5*
O=C(COc1ccc(Cl)cc1Cl)NCCCS(=O)(=O)N1CCN(c2ncccn2)CC1	.	.	.	-4.0	.	.	.	.
O=C(Nc1ccc(Cn2cccn2)cc1)c1ccc(COc2cccc(Br)c2)cc1	-4.6	28.2*	-60.7	-25.6	3.3	-68.2	25.6*	2.4
Cn1c(=O)cc(OCCCC(=O)Nc2cc(Br)ccn2)c2ccccc21	.	31.1*	.	.	.	.	46.5*	15.1*
CC(=O)N1CCC(C(=O)NC2CCCc3c2cnn3-c2cc(F)cc(F)c2)CC1 (centres undefined)	-0.9	84.8*	14.4	-17.7	0.4	-7.8	0.0	-6.2
COc1ccccc1[C@H](CNC(=O)C(=O)Nc1cccnc1)OC	.	.	.	-16.0	.	.	.	.
O=C(CCc1ccc(C(F)(F)F)cc1)NCC1(c2ccccc2)CCOCC1	.	.	.	-8.0	.	.	.	.
Cc1sc2ncnc(Oc3ccc4ccc(Oc5ncnc6sc(C)c(C)c56)cc4c3)c2c1C	.	.	.	-11.0	.	.	.	.
c1ccc(-c2ccc(CNc3nc(-c4ccccn4)nnc3-c3ccccc3)cc2)cc1	.	28.9*	.	.	.	.	36.7*	27.6*
COc1ccc(CNC(=O)CSc2n[nH]c(=O)c3cc(-c4ccc(F)cc4)nn23)cc1	.	.	.	-10.0	.	.	.	.
C[C@](O)(CNS(=O)(=O)Cc1ccc(F)cc1)c1ccc(-c2ccccc2)cc1	.	.	.	-14.0	.	.	.	.
CCOC(=O)CSc1ccc2ccccc2n1	0.0	28.4*	-10.2	-24.8	-0.8	0.6	60.8*	-7.1
Cc1cc(SCCC(=O)O)nc2ccccc12	-0.6	8.4	-3.6	1.1	0.1	8.6	.	.
CCC(=O)N1CCc2cc(Br)cc(S(=O)(=O)N(C)c3ccc(OC)cc3OC)c21	-0.7	30.4*	-0.5	-9.1	1.2	-4.2	6.3	-4.7
Cc1cc(C)n(-c2ccc(NN=C(C#N)C#N)cc2)n1	-1.2	-8.7	-18.7	27.6	-1.2	2.4	.	.
Cc1nc(SCCC(=O)O)c2ccccc2n1	-1.3	102.8*	0.9	1.9	3.1	0.1	118.9*	2.7
CC(=O)OC1CCC2(C)C(CCC3C4CC=C(C(C)=O)C4(C)OC(=O)CC32)C1 (centres undefined)	0.0	71.6*	.	.	.	.	-15.8	91.1*
COCCN1C(=O)C(=O)C(=C(O)c2ccc(S(=O)(=O)N3CCOCC3)cc2)C1c1ccc(OC)c(OC)c1 (centres undefined)	.	.	.	7.4	.	.	.	.
C=C(C)C(=O)Nc1cccc(C2=NOC3(C2)C[C@@H](C(N)=O)N(C(=O)[C@H]2CCC(=O)N2)C3)c1 (some centres undefined)	-0.5	49.9*	-10.6	-5.1	3.5	-4.0	38.2*	-2.1
Cc1nc2ccc(Br)cc2c2c1CC(CO)O2 (centres undefined)	-5.5	29.1*	-7.1	2.9	1.6	-7.9	34.6*	-5.5
SMILES	FadD28 FP inh	PrPC TRFRET	PrP 5UTR inh	SSB-PriA inh	UGM FP inh	Rv3671c inh	PrPC confirm	LD9 tox
CCc1c(C)nc2c(Br)cccc2c1SCCC#N	-5.4	64.0*	-5.4	-22.1	2.5	3.2	89.6*	-4.6
Cc1cc(Br)cn2c(Cc3ccccc3)c(-c3cccc(Cl)c3)nc12	.	-7.3	.	.	.	.	.	.
CC(C)(c1ccccc1)c1ccc(OCC(=O)NCCC(=O)O)cc1	.	.	.	5.0	.	.	.	.
CCc1nc2c(OCCC3CCCCC3)cccn2c1N(C)C(=O)c1cccs1	-4.7	27.5*	.	.	.	.	17.3	-11.7
CCCc1nc(SCC(=O)NNC(=O)c2ccc(OC)cc2)c2ccccc2n1	-3.1	93.3*	-23.0	-12.2	0.9	-4.4	115.4*	-13.4
O=S(=O)(Nc1ccc(Cc2ccncc2)cc1)c1ccc(Br)cc1	-4.4	36.3*	-36.8	-5.1	-1.4	-11.7	30.7*	3.8
CCCS(=O)(=O)NC[C@H](OC)c1ccccc1OC	.	.	.	-20.0	.	.	.	.
COc1cccc(OCC(=O)Nc2ccc3c(c2)OCC(C)(C)C(=O)N3CCC(C)C)c1	.	.	.	22.0	.	.	.	.
O=C(c1cccs1)N1N=C(c2ccccc2)C[C@H]1c1ccc2nccnc2c1	.	.	.	-1.0	.	.	.	.
CSc1nc2c([nH]1)c(=S)n(C)c(=O)n2C	-0.2	34.0*	-6.6	-17.2	.	.	0.3	-0.6
Oc1c(CN2CCCCC2)cc(Br)c2cccnc12	-0.5	31.9*	22.8	77.7	2.2	-8.3	3.6	16.1*
CCN1c2ccccc2NC2C1C(C(C)=O)C(=O)N2c1ccc(Cl)cc1 (centres undefined)	-2.4	-6.7	-18.9	7.2	-1.1	1.4	.	.
Cc1ccc(C(=O)OCC(=O)Nc2ccccc2Cl)c(O)c1	-1.4	8.2	-4.8	-8.8	-3.9	5.6	.	.
CCCCCCOc1ccc(N2C(=O)CC(SC(N)=NN=C(C)c3cccs3)C2=O)cc1 (centres undefined)	.	.	.	18.2	.	.	.	.
CNC(=O)c1c2c(nc3ccc(Br)cc13)CCCC2	-2.2	25.2*	-2.6	-10.2	0.8	-12.5	35.1*	-4.1
